Measured values taken from PubChem BioAssay (Tox21).
Several values for one entry are separate records, joined by “and”; a condition that tells them apart may be missing. Equal values may be shown once. Results filed as inconclusive are left out. The source holds several records for some structures; these can differ, active in one and inactive in another. Activity calls are given as the source filed them. Unless noted, calls come from the whole dose curve; as a rule, active = well fitted curve in the direction sought with a large enough effect in the repeat runs; inconclusive = weak or mixed curves; inactive = no such curve, though single readings can be large; an effect the other way counts as inactive or inconclusive.

Assays:
[1] = qHTS assay for small molecule agonists of the p53 signaling pathway (AID 651631; calls by dose curve; note: nearly all actives have a fitted effect of over 15% in size; note: potency is the fitted concentration of half-maximal effect)
Method in brief: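 HCT-116 cells carrying a stable p53 response element–beta-lactamase reporter were plated, rested 5 h at 37 °C, then exposed to compound in DMSO for 16 h at 37 °C; reporter activity was read as FRET substrate fluorescence after 2 h at room temperature.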

[2] = qHTS assay for small molecules that induce genotoxicity in human embryonic kidney cells expressing luciferase-tagged ATAD5 (AID 651632); note: nearly all actives have a fitted effect of over 15% in size; note: potency is the fitted concentration of half-maximal effect
Method in brief: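 Increased luciferase signal from ATAD5-tagged reporter cells indicates DNA-damage-driven ATAD5 induction. HEK293T cells are treated for 16 hr at 37C before detection with Amplite.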

[3] = qHTS assay for small molecule agonists of the p53 signaling pathway - cell viability (AID 651633; calls by dose curve; note: nearly all actives have a fitted effect of over 30% in size; note: potency is the fitted concentration of half-maximal effect)
Method in brief: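 Viability counter-read: CellTiter-Glo luminescence (30 min, room temperature) in the same p53RE-bla plates. These plates had been exposed to compounds for 16 h at 37 C.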

[4] = qHTS assay for small molecules that induce genotoxicity in human embryonic kidney cells expressing luciferase-tagged ATAD5 - cell viability (AID 651634; calls by dose curve; note: nearly all actives have a fitted effect of over 25% in size; note: potency is the fitted concentration of half-maximal effect)
Method in brief: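 Cytotoxicity counterscreen in HEK293T cells bearing an ATAD5-luciferase reporter: live-cell protease activity measured by CellTiter-Fluor fluorescence after 15.5 hr compound exposure.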

[5] = qHTS assay to test for compound auto fluorescence at 590 nm (red) in HepG2 cells (AID 720674)
Method in brief: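 We screened compounds on adherent HepG2 cells, incubating them for an hour at 37 C in 5% CO2 before reading emission at 590 nm under 540 nm excitation; values reflect equivalence to Rose Bengal sodium fluorescence.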

[6] = qHTS assay to test for compound auto fluorescence at 535 nm (green) in HepG2 cells (AID 720675)
[7] = qHTS assay to test for compound auto fluorescence at 460 nm (blue) in HEK293 cells (AID 720678); note: potency is the fitted concentration of half-maximal effect
Method in brief: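 After cell attachment (4-5 hr, 37C), compounds were pinned onto HEK293 monolayers in 10% dialyzed FBS medium. The blue channel (405/460 nm) was read following overnight culture. Equivalency was calculated against triamterene.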

[8] = qHTS assay to test for compound auto fluorescence at 590 nm (red) in HEK293 cells (AID 720679)
Method in brief: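 Plates of HEK293 cells (10% dialyzed FBS) are treated with 23 nL compound or DMSO vehicle after a 4-5 hr attachment period, incubated overnight at 37C, and read for red fluorescence at 540/590nm.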

[9] = qHTS assay for small molecule disruptors of the mitochondrial membrane potential - cell viability (AID 720634; calls by dose curve;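 note: human HepG2 liver cancer cells; series mostly up to about 83 µM; nearly all actives have a fitted effect of over 20% in size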)
Method in brief: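 After overnight attachment at 37 C, HepG2 cells received compound or DMSO vehicle for 1 hr. Viability is then taken from ATP-driven luminescence following a 30 min room-temperature CellTiter-Glo step.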

[10] = qHTS assay for small molecule disruptors of the mitochondrial membrane potential (AID 720635); note: potency is the fitted concentration of half-maximal effect
Method in brief: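 Mitochondrial membrane potential tracked with Mito-MPS dye, red aggregates (ex 540/em 590 nm) against green monomers (ex 490/em 535 nm). Compound treatment 1 hr at 37C, dye 30 min in HepG2.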

Measured: Potency
Tags give direction and shape of the fitted curve or compound fluorescence and quenching.

Cc1cc(Cc2ccc(N)c(C)c2)ccc1N
not listed: [9] | [10]
inactive: all other assays above

CC1(C)CC(N=C=O)CC(C)(CN=C=O)C1 (configuration not stated)
not listed: [6] | [10]
inactive: all other assays above

C/C=C(C)/C=C/C=C(C)C
not listed: [6] | [10]
inactive: all other assays above

CCCCC/C=C\C/C=C\CCCCCCCC(=O)OC
not listed: [9] | [10]
inactive: all other assays above

C=C(C)C(=O)OCCCCCCCCCCCC
not listed: [9] | [10]
inactive: all other assays above

CCCCCCCCC
not listed: [9]
inactive: all other assays above

CCc1ccc(O)cc1
active: [10] 54.7 µM
not listed: [9]
inactive: all other assays above

O=[N+]([O-])C(CO)(CO)CO
not listed: [9] | [10]
inactive: all other assays above

Cc1cc(O)c2c(c1)C(=O)c1cc(O)cc(O)c1C2=O
active: [1] 10.6 µM | [4] 23.8 µM and 54.5 µM | [10] 1.68 µM and 545 nM
inactive and 61.1 µM (active): [3]
not listed: [9]
inactive: all other assays above

CS(=O)(=O)c1ccc([C@@H](O)[C@@H](CO)NC(=O)C(Cl)Cl)cc1
not listed: [9]
inactive: all other assays above

CCC(C)C=O (configuration not stated)
not listed: [9]
inactive: all other assays above

NCCc1ccc(O)c(O)c1
not listed: [9]
inactive: all other assays above

C=CC(=O)OCCCCCCCC(C)C
not listed: [9]
inactive: all other assays above

O=C(Cl)c1c(Cl)c(Cl)c(C(=O)Cl)c(Cl)c1Cl
not listed: [9]
inactive: all other assays above

C=C(C#N)C(=O)OCC
not listed: [6] | [10]
inactive: all other assays above

O=C(O)c1cc(-c2ccccc2)nc2ccccc12
not listed: [9] | [10]
inactive: all other assays above

C[C@@H]1O[C@@H](OC[C@H]2O[C@@H](Oc3c(-c4ccc(O)c(O)c4)oc4cc(O)cc(O)c4c3=O)[C@H](O)[C@@H](O)[C@@H]2O)[C@H](O)[C@H](O)[C@H]1O
not listed: [9]
inactive: all other assays above

O=c1c(-c2ccc(O)cc2)coc2cc(O)ccc12
active: [2] 30.3 µM | [10] 19.1 µM
not listed: [9]
inactive: all other assays above

Oc1c(Cl)cc(Cl)c(Cl)c1Cl
active: [1] 16.9 µM | [10] 11.9 µM and 19.3 µM
inactive and 61.1 µM (active): [3]
not listed: [4] | [9]
inactive: all other assays above

CC#C[C@]1(O)CC[C@H]2[C@@H]3CCC4=CC(=O)CCC4=C3[C@@H](c3ccc(N(C)C)cc3)C[C@@]21C
active: [1] 21.1 µM and 61.1 µM | [3] 9.44 µM | [10] 10.6 µM
not listed: [4] | [6]
inactive: all other assays above

S=c1nc[nH]c2nc[nH]c12
active: [1] 8.41 µM and 5.31 µM | [3] 1.88 µM and 1.19 µM
not listed: [9]
inactive: all other assays above

CCCCC(CC)COC(=O)/C=C\C(=O)OCC(CC)CCCC (configuration not stated)
not listed: [6] | [9]
inactive: all other assays above

NC(=O)/N=N/C(N)=O
not listed: [9] | [10]
inactive: all other assays above

Nc1nc2ncc(CNc3ccc(C(=O)N[C@@H](CCC(=O)O)C(=O)O)cc3)nc2c(=O)[nH]1
active: [7] 44.7 µM [fluorescent]
not listed: [6] | [9]
inactive: all other assays above

COC(=O)Nc1nc2ccc(Sc3ccccc3)cc2[nH]1
active: [1] 114 nM and 68.6 nM | [2] 4.03 µM and 12.2 µM | [10] 4.33 µM
not listed: [6] | [9]
inactive: all other assays above

Oc1ccc(OCc2ccccc2)cc1
active: [1] 9.02 µM | [2] 12.7 µM | [10] 10.1 µM and 23.8 µM
not listed: [9]
inactive: all other assays above

CCOC(=O)[C@H](CCc1ccccc1)N[C@@H](C)C(=O)N1Cc2ccccc2C[C@H]1C(=O)O
not listed: [6] | [9]
inactive: all other assays above

c1ccc2[nH]cnc2c1
not listed: [6] | [9]
inactive: all other assays above

O=[N+]([O-])c1cccc(Cl)c1
not listed: [9]
inactive: all other assays above

CC1(C)O[C@@H]2C[C@H]3[C@@H]4C[C@H](F)C5=CC(=O)CC[C@]5(C)[C@H]4[C@@H](O)C[C@]3(C)[C@]2(C(=O)CO)O1
not listed: [9]
inactive: all other assays above

O=[N+]([O-])c1cc(N(CCO)CCO)ccc1NCCO
inactive: [1] | [3] | [5] | [7] | [8]

CC(C)(C)C(=O)C1C(=O)c2ccccc2C1=O
active: [4] 17.1 µM and 7.7 µM | [10] 10.8 µM and 6.11 µM
not listed: [1] | [9]
inactive: all other assays above

Cc1ccc(C(=O)O)o1
not listed: [1]
inactive: all other assays above

CS(=O)(=O)Nc1ccc([N+](=O)[O-])cc1Oc1ccccc1
inactive: [1] | [3] | [5] | [6] | [7] | [8]

CC(=O)[C@@]1(O)CC[C@H]2[C@@H]3CCC4=CC(=O)CC[C@]4(C)[C@H]3CC[C@@]21C
not listed: [1] | [3] | [6]
inactive: all other assays above

CC(C)NCC(O)COc1cccc2ccccc12 (configuration not stated)
not listed: [2] | [10]
inactive: all other assays above

CCCCCCCCCCCCOCC1CO1 (configuration not stated)
not listed: [1]
inactive: all other assays above

CC1=C(/C=C/C(C)=C/C=C/C(C)=C/CO)C(C)(C)CCC1
inactive: [2] | [3] | [4] | [5] | [7] | [8]

CCCCCCCCCC(=O)O
not listed: [1] | [9] | [10]
inactive: all other assays above

CC1COc2ccccc2N1C(=O)C(Cl)Cl (configuration not stated)
inactive: [3] | [4] | [5] | [6] | [7] | [8]

O=Nc1ccc(O)cc1
active: [10] 670 nM and 13.7 µM
not listed: [1]
inactive: all other assays above

CCCCCC/C=C/CCCCCCCC(=O)O
not listed: [1] | [6]
inactive: all other assays above

CC1CC(OC(=O)c2ccccc2O)CC(C)(C)C1 (configuration not stated)
active: [10] 27 µM
not listed: [2]
inactive: all other assays above

O=S(=O)(Oc1ccc(Cl)cc1Cl)c1ccccc1
active: [10] 27.8 µM and 61.1 µM
not listed: [1] | [3] | [9]
inactive: all other assays above

C=C1CC[C@H](O)CC1=C/C=C1\CCC[C@]2(C)[C@@H]([C@H](C)/C=C/[C@H](C)C(C)C)CC[C@@H]12
inactive and 60.6 µM (active): [10]
active: [3] 54 µM and 68.6 µM
not listed: [1] | [6]
inactive: all other assays above

CCc1ccccc1O
not listed: [1] | [6]
inactive: all other assays above

Oc1ccc2ccccc2c1
active: [10] 49.7 µM and 30.6 µM
not listed: [2]
inactive: all other assays above

Cc1cc(NS(=O)(=O)c2ccc(N)cc2)no1
inactive: [10] | [5] | [6] | [7] | [8]

O=C1CCCCC1
not listed: [1] | [6] | [9]
inactive: all other assays above

O=C(O)c1ccc([N+](=O)[O-])cc1
not listed: [2] | [9]
inactive: all other assays above

O=C1N=C(O)CN1/N=C/c1ccc(-c2ccc([N+](=O)[O-])cc2)o1
active: [10] 3.35 µM and 2.43 µM
not listed: [1] | [2] | [9]
inactive: all other assays above

CCCCCCCCCCC=CC1CC(=O)OC1=O (configuration not stated)
inactive: [4] | [5] | [6] | [7] | [8]
active: [10] 68.9 µM
61.4 µM (active) and inactive: [3]

CCCCC(CC)COC(C)=O (configuration not stated)
inactive: [2] | [4] | [10] | [5] | [7] | [8]

CCCCCCC(C)(C)S
not listed: [1] | [3]
inactive: all other assays above

CC(C)n1c(/C=C/[C@@H](O)C[C@@H](O)CC(=O)O)c(-c2ccc(F)cc2)c2ccccc21
active: [10] 26.6 µM
inactive: [3] | [9] | [5] | [7] | [8]
